Screens as filed in PubChem.
VDR inh: vitamin D3 receptor (human) inhibition; P11473; VDR-SRC2-3 peptide fluorescence polarization, 2 h; Potency, µM, without a hit: max response, negative = inhibition, most hits filed as inhibitors; 0.93% of 400,000 active; note: % is set by controls: 0 for no effect and ±100 for the full control effect
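After 23 nl compound addition and a short centrifugation, plates sat for 2 hours at ambient temperature; polarization of fluorescence then indicated loss of VDR binding to peptide SRC2-3.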
Sfp inh: inhibitors of Bacillus subtilis Sfp phosphopantetheinyl transferase; Q9F4F7; Biochemical Sfp PPTase activity, qHTS; Potency, µM, for the others: largest response in the series, negative = inhibition, actives largely listed as inhibitors; 3.5% of 310,000 active; AID 1490;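 note: the enzyme is Sfp with the accession as filed and its product quenches rhodamine fluorescence; 0% = enzyme reaction without inhibitor and -100% = no enzyme wells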
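Step 1, compound plus 15 nM Sfp-PPTase, 15 min, room temperature. Step 2, add rhodamine-CoA (5 uM) and BHQ-2-YbbR (12.5 uM). Step 3, read 525/598 nm fluorescence at 0 and 30 min.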
GRP78 ERSR act: ER stress response induction in glioma. Potency, µM, inactives show top-dose activation, most hits filed as activators. 0.02% of 420,000 active. AID 602332. U87-MG GRP78 promoter luciferase reporter, 16 h; note: series mostly up to about 76 µM; % of control where 0% means no effect; nearly all actives have a fitted effect of over 35% in size
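ERSR induction read as luciferase luminescence (Bright-Glo, 10 min at room temperature) in stably transfected human U87-MG glioma cells exposed to compounds for 16 h, using GRP78 as sensor.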
G9a block: blocks human histone lysine methyltransferase G9a; 8.8% of 350,000 active; G9a H3K9 monomethylation, AlphaScreen, 2 h; AID 504332; Potency, µM (series often up to 102 µM), for inactives: at the highest dose activity, negative = inhibition, hits mostly inhibitors; note: % is set by controls: 0 for no effect and ±100 for the full control effect; nearly all actives have a fitted effect of over 75% in size
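G9a (20 nM) was preincubated 15 min with compound, then reacted 2 h at room temperature with 500 nM biotin-H3K9 peptide and 20 µM SAM. Monomethyl-H3K9 detected by AlphaScreen using anti-H3K9me1 antibody.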
12-LOX inh: inhibitors of human 12S-lipoxygenase ALOX12; P18054; purified 12hLO, xylenol orange hydroperoxide absorbance; Potency, µM (doses to about 108 µM), without a hit: at the top dose activity change, negative = inhibition, hits mostly inhibitors; 1.1% of 580,000 active; AID 1671190; note: % is set by controls: 0 for no effect and ±100 for the full control effect
Target sequence (P18054 whole entry, looked up): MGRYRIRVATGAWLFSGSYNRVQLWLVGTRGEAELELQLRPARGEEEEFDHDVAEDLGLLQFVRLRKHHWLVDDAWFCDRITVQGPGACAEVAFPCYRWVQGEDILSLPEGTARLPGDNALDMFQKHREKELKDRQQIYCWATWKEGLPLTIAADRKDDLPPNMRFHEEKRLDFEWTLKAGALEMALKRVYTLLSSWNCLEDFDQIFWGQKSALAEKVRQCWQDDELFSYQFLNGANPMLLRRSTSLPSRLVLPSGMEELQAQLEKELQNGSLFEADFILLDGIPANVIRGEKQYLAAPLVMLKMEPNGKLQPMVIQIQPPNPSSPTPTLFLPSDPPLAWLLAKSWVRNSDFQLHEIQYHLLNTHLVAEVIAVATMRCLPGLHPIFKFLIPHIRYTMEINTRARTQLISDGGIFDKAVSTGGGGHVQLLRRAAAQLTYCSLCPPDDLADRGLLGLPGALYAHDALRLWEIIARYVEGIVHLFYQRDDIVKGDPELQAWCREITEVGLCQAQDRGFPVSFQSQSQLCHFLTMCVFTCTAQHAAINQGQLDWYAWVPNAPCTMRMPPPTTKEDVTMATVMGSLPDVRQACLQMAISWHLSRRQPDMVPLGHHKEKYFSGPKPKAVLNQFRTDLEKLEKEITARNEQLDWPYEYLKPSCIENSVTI
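Hydroperoxide product was detected by ferrous iron/xylenol orange as the 573 to 405 nm absorbance ratio. Arachidonic acid at 40 uM (final) was turned over for 30 min at room temperature by 150 nM human 12hLO, pH 7.0 Hepes buffer, after 15 min compound preincubation.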
Numbers without * were called inactive; i = inactive; u = inconclusive; x = no result given; [ ] = another dose, or the depositor's remark. This is one part of a sample in which hits are shown more often than they occur. Calls come from the whole dose curve; as a rule, active = well fitted curve in the direction sought with a large enough effect; inconclusive = small, poorly fitted or top-dose-only effect, or another doubt; inactive = no such curve, though single readings can be large; an effect the other way counts as inactive or inconclusive. Potency is the fitted concentration of half-maximal effect.

SMILES | VDR inh | Sfp inh | GRP78 ERSR act | G9a block | 12-LOX inh
Cc1nn(C)c(C)c1C1Nc2ccccc2C(=O)N1O (stereo not drawn) | 13.4% | -3.1% | -4.5% | 12.6µM* | -57.1%
CN(CC(=O)Nc1cc([N+](=O)[O-])ccc1Cl)Cc1ccc(Br)cc1 | -17.3% | u | -1.9% | 11.2µM* | u
Cc1cc2nc(CSCC(=O)Nc3cccc(C)c3C)cc(=O)n2o1 | x | x | x | x | -28.9%
CSc1ccc(COC(=O)c2cc([N+](=O)[O-])ccc2N2CCOCC2)cc1 | u | x | -3.9% | 44.7µM* | -23.6%
CN1N/C(=C\c2ccccc2)N=C2C(=O)N(C)C(=O)N=C21 | 50.1µM* | x | -10.7% | x | x
CCOc1ccccc1C(=O)N(Cc1ccc(N(C)C)cc1)Cc1ccco1 | 4.3% | x | x | 20µM* | -27.8%
O=C(NCc1ccccc1)c1ccc(NC(=O)N2CC3CCCN3c3ccccc32)cc1 (stereo not drawn) | 16.1% | x | -2.7% | 3.55µM* | u
COc1ccc(C(=O)N/C(=C\c2cc(OC)c(OC)cc2[N+](=O)[O-])C(=O)NCCO)cc1 | -4.0% | 70.8µM* | -5.1% | x | 40.1%
Clc1ccc(Nc2ncc(-c3cccnc3)c3c2OCC3)cc1 | x | x | x | x | 10.3%[176 µM]
CCOc1ccccc1NC(=O)c1c(NC(=O)c2ccncc2)sc2c1CCC(C(C)(C)C)C2 (stereo not drawn) | 4.2% | x | -1.7% | -40.9%[59 µM] | -23.1%
CN(C)c1ccc(CN(Cc2ccco2)C(=O)c2ccco2)cc1 | -17.6% | -13.2% | 0.2% | 44.7µM* | 2.0%
Cc1cc(C(F)(F)F)nn1Cc1n[nH]c(=S)n1Cc1ccccc1 | -12.4% | 7.9% | -3.3% | 1.78µM* | u
O=C(C[C@H]1C[C@H](C(=O)N2CCOCC2)[C@@]2(CCC3CCCC3)c3[nH]c4cc(-c5ccco5)ccc4c3CCN2C1=O)NCCN1CCOCC1 | 7.2% | x | -1.5% | x | 44.7µM*
O=C1CSC(c2ccncc2)N1Cc1ccco1 (stereo not drawn) | -2.7% | 56.2µM* | -0.3% | -33.6%[59 µM] | -19.0%
CCCCCCCCCOC(C)=O | x | x | x | x | 6.6%[176 µM]
CC(=O)c1ccc(NC(=O)COC(=O)Cn2cnc3ccccc32)cc1 | u | x | 0.3% | x | 3.3%
Cc1ccc(C2C(C#N)=C(N)Oc3n[nH]c(-c4ccccc4)c32)o1 (stereo not drawn) | 25.1µM* | u | 1.9% | 22.4µM* | 7.8%
NC(=O)CC[C@@H]1NC(=O)[C@H](Cc2ccc(O)cc2)NC(=O)c2cc([N+](=O)[O-])cc(F)c2OCC[C@@H](C(N)=O)NC1=O | -18.8% | 6.0% | -5.5% | u | -5.6%
CC(C)(C)c1nnc(NS(=O)(=O)c2ccccc2)s1 | x | x | -4.4% | x | -2.8%[22.9 µM]
O=C(C[C@H]1C[C@H](C(=O)N2CCOCC2)[C@@]2(CCC3CCCC3)c3[nH]c4cc(-c5ccco5)ccc4c3CCN2C1=O)NCc1cccc(C(F)(F)F)c1 | u | x | -3.4% | x | -58.0%
O=C(NCc1ccco1)C1c2ccccc2Oc2ccccc21 | -22.6% | 39.8µM* | -6.1% | u | 44.2%
COc1ccc(CC(=O)NC(C)C2CC3CCC2C3)cc1 (stereo not drawn) | x | x | x | x | 1.0%
COc1ccc(Nc2cc(C)c3cc([N+](=O)[O-])ccc3n2)cc1 | 3.7% | u | 0.4% | 39.8µM* | 0.7%
COc1cc(C=CC(=O)c2ccccc2)cc(OC)c1OC | x | x | -6.7% | x | 11.5%
COc1ccc(N2CCN(C(=O)c3ccc4c(c3)NC(=O)C(CSCc3ccc(C)cc3)N4)CC2)cc1 (stereo not drawn) | x | 39.8µM* | x | 7.94µM* | x
SMILES | VDR inh | Sfp inh | GRP78 ERSR act | G9a block | 12-LOX inh
COc1cc(C2CC(=O)Nc3c2c(C)nn3-c2cc(C)cc(C)c2)ccc1O (stereo not drawn) | x | x | x | x | -10.5%
O=C(c1cc(CN2CCOCC2)on1)N1CCC2(CC1)NCCc1c2[nH]c2ccccc12 | x | x | x | x | 32.4%
CCC1CN(C(=O)C2CCN(c3nc4ccccc4o3)CC2)CCO1 (stereo not drawn) | x | x | x | x | 12.6%
COc1ccc(-n2nc3ccc(NC(=O)c4ccc(-c5cc(Cl)ccc5Cl)o4)cc3n2)cc1 | -12.0% | x | -5.1% | u | -9.3%
Cc1ccc(C(=O)NNC(=O)/C=C\C(=O)O)cc1 | 7.2% | u | 13.0% | 50.1µM* | 0.5%
COc1ccc(-c2c(C)nn3c(C(F)(F)F)cc(C)nc23)cc1OC | 5.7% | x | -2.4% | -33.1%[59 µM] | -11.4%
CCOCc1ccccc1CNC(=O)c1ccc2c(c1)NC(=O)CS2 | x | x | x | x | 5.7%
O=C(CSc1ccc2c(c1)OCCCO2)Nc1ccc2c(c1)CCC2 | x | x | x | x | -10.4%
Cc1ccn2c(Nc3ccc4c(c3)OCO4)c(-c3ccc(Cl)cc3)nc2c1 | -2.6% | x | -0.8% | 2.82µM* | -1.9%
CC(C)CCNC(=O)C1(C)CCC(=O)N1Cc1ccccc1Cl (stereo not drawn) | x | x | x | x | -2.9%
CC(NC(=O)c1ccccc1)c1nc2ccccc2n1Cc1ccccc1F (stereo not drawn) | x | 5.7% | x | 50.1µM* | -22.9%
O=C(O)c1ccc(COc2ccc(/C=N/NC(=O)c3cccs3)cc2)cc1 | -7.8% | 7.6% | 4.5% | 10µM* | u
CCOC(=O)N1CCN(C(=O)CNC2CCCCCCC2)CC1 | -9.7% | -22.5% | -5.3% | 31.6µM* | -19.0%
CC(C)c1ccc(S(=O)(=O)N2CCN(C(=S)NCc3ccco3)CC2)cc1 | u | u | -4.2% | u | u
Cc1ccsc1CN(C)CC(=O)Nc1ccc([N+](=O)[O-])cc1Cl | 4.4% | -0.8% | 4.9% | 39.8µM* | -9.9%
Cc1sc2nc(CSc3nnc(Cc4cccs4)n3C3CCCCC3)[nH]c(=O)c2c1C | -20.3% | -16.8% | 1.1% | 44.7µM* | 6.4%
CC1(C)CC(=O)C(C=NCCN2CCN(C3CC(=O)N(c4cccc(Br)c4)C3=O)CC2)=C(O)C1 (stereo not drawn) | 10.1% | 13.7% | -4.0% | 70.8µM* | 2.7%
Cc1c(F)cc(C(N)=O)cc1NS(=O)(=O)c1ccc(C(F)(F)F)cc1 | x | x | x | x | -0.9%
CCN(c1ccc(NC(=O)COC(=O)/C=C/c2cccs2)cc1)C(C)C | 9.8% | 14.3% | 0.6% | 8.91µM* | -3.3%
CC1(C)CC(CN2CCC3(CC2)CC(=O)N(Cc2ccccc2)C3)CCO1 (stereo not drawn) | x | x | x | x | 9.8%
CC(C)(C)c1ccc(COn2c(=O)c(-c3ccco3)[n+]([O-])c3ccccc32)cc1 | 10.1% | 56.2µM* | -0.4% | u | u
Cc1cc(C)nc(SCC(=O)Nc2ccc(S(=O)(=O)Nc3onc(C)c3C)cc2)n1 | -7.4% | 13.9% | 4.0% | -15.9% | -7.6%
C=CCOc1c(OC)cc(/C=N/Nc2cccc(C(=O)O)c2)c(Br)c1Br | u | -3.8% | 1.8% | 10µM* | u
CCc1cc2c(NCCO)ncnc2s1 | 2.2% | 9.9% | -7.4% | x | 24.2%
O=c1[nH]c2ccc(-c3csc(Nc4ccc(F)cc4)n3)cc2o1 | x | x | x | x | 17.8µM*
SMILES | VDR inh | Sfp inh | GRP78 ERSR act | G9a block | 12-LOX inh
CCOC(=O)N1CCN(C2=C(NS(=O)(=O)c3ccc(C)cc3)C(=O)c3ccccc3C2=O)CC1 | u | 79.4µM* | -3.7% | 22.4µM* | u
O=C(/C=C/c1ccccc1)/C=C/c1ccccc1 | 12.6µM* | -27.1% | -8.7% | u | -2.9%
COc1cccc(N2C(=O)[C@H]3C(C(=O)c4cnccn4)=NN[C@H]3C2=O)c1 | -17.3% | 79.4µM* | -2.7% | u | 13.5%
COc1ccc(NC(=S)NNc2ccc(S(=O)(=O)Nc3ccccc3C(=O)O)cc2[N+](=O)[O-])cc1 | -2.7% | 79.4µM* | -7.8% | x | 7.94µM*
CCN(CC)c1ccc(/C=N/NS(=O)(=O)c2ccc(Cl)cc2)cc1 | x | x | x | x | 31.6µM*
CC(C)(CS)C(=O)N1CCC[C@H]1C(=O)O | -14.0% | 22.4µM* | -3.1% | 4.47µM* | x
COc1ccc(CNc2nc(-c3ccccc3)nn2C(=O)c2ccc(C)cc2)cc1 | x | x | x | x | 17.4%
